Assay [1] in a line: qHTS RealTime-Glo MT Cell Viability Assay in HEK293 cells - 8 hour (AID 1224887). Further: nearly all actives have a fitted effect of over 50% in size. Further: potency means the concentration at half of the fitted maximal effect. A digest of the protocol: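 600 HEK293 cells per well, dispensed already mixed with RealTime-Glo MT reagents. Compound dosing came 5 h later. The same wells were read for luminescence at 0, 8, 16, 24, 32 and 40 h of exposure at 37 C.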
A short description of assay [2]: A CellTox Green Cytotoxicity Assay to monitor cytotoxicity in HEK293 cells - 16 hour (AID 1224888). Further: nearly all actives have a fitted effect of over 35% in size. Further: potency means the concentration at half of the fitted maximal effect. A digest of the protocol: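 Dead-cell fluorescence measured kinetically: asymmetric cyanine dye, HEK293, 600 cells/well, 5 h settle, 23 nL cpd/DMSO, 37 C, reads 0–40 h every 8 h.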
Assay [3] in a line: qHTS RealTime-Glo MT Cell Viability Assay in HepG2 cells - 0 hour (AID 1224889). Further: nearly all actives have a fitted effect of over 50% in size. Further: potency means the concentration at half of the fitted maximal effect. A digest of the protocol: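 qHTS, HepG2, 600 cells/well, RealTime-Glo (NanoLuc + prosubstrate) added with cells; 5 h preincubation; DMSO compound addition; 37 C; luminescence at 0/8/16/24/32/40 h.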
A short description of assay [4]: qHTS assay to identify small molecule antagonists of the estrogen receptor alpha (ER-alpha) signaling pathway using the BG1 cell line in the presence of 0.1 nM 17-beta-estradiol - cell viability counter screen (AID 1259241). Further: nearly all actives have a fitted effect of over 40% in size. A digest of the protocol:
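In this screen, hormone-deprived VM7Luc4E2 cells were seeded at 4,000 per well, dosed with compound and 0.1 nM estradiol final, and incubated 22 hr at 37C and 5% CO2; fluorogenic live-cell protease signal reported viability.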

Assay [5] in a line: qHTS assay to identify small molecule antagonists of the androgen receptor (AR) signaling pathway using the MDA cell line in the presence of 0.5 nM R1881 - cell viability counter screen (AID 1259242). Further: nearly all actives have a fitted effect of over 45% in size. Further: potency means the concentration at half of the fitted maximal effect. A digest of the protocol:
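qHTS format. MDA-kb2 (MMTV-luc, AR/GR responsive) + cpd + 0.5 nM R1881 final, 16 hr 37C/0% CO2 → CellTiter-Fluor 30 min → fluorescence intensity.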

Assay [6] in a line: qHTS assay to identify small molecule HDAC inhibitors (AID 1259364). Further: potency means the concentration at half of the fitted maximal effect.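 Further: wild-type HCT-116 cells with endogenous class I/II HDAC activity; nearly all actives have a fitted effect of over 45% in size.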 A digest of the protocol:
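Quantitative high-throughput format: overnight-seeded HCT-116 cells got compounds for 2 hr at 37C; HDAC-Glo I/II reagent added, 30 min RT, luminescence measured.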

Assay [7] can be described thus: qHTS assay to identify small molecule agonists of the sonic hedgehog signaling (Shh) pathway - cell viability counter screen (AID 1259366). Further: nearly all actives have a fitted effect of over 50% in size. Further: potency means the concentration at half of the fitted maximal effect. A digest of the protocol: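 In quantitative high-throughput format, 3T3 Gli1-Luc cells were exposed to compounds for 24hr and multiplexed for viability using CellTiter-Fluor, incubated 1hr at 37C before the fluorescence read.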

Assay [8] can be described thus: qHTS assay to identify small molecule antagonists of the sonic hedgehog signaling (Shh) pathway - cell viability counter screen (AID 1259367). Further: nearly all actives have a fitted effect of over 55% in size. Further: potency means the concentration at half of the fitted maximal effect. A digest of the protocol:
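CellTiter-Fluor signal in conditioned medium-stimulated 3T3 Gli1-Luc cells, 23 hr compound exposure, 37C.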

The nature of assay [9]: qHTS assay to identify small molecule agonists of the sonic hedgehog signaling (Shh) pathway (AID 1259368; calls by dose curve;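 further: NIH/3T3-derived 3T3Gli1-Luc cells carrying a stable Gli1-driven firefly luciferase reporter; series mostly up to about 92 µM; nearly all actives have a fitted effect of over 15% in size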). A digest of the protocol:
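Quantitative high-throughput format using a Gli1-driven firefly luciferase reporter line derived from NIH/3T3 cells. After a 24 hr compound treatment at 37 C and 5% CO2, luminescence reported Gli1 response element activity.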

Assay [10] can be described thus: qHTS assay to identify small molecule antagonists of the sonic hedgehog signaling (Shh) pathway (AID 1259369; calls by dose curve; further: nearly all actives have a fitted effect of over 45% in size; further: potency means the concentration at half of the fitted maximal effect). A digest of the protocol:
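Stable Gli1-Luc reporter NIH/3T3 clone; quantitative HTS in stimulated mode with conditioned medium. Luminescence measured after 24hr compound treatment at 37 C.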

Assay [11] can be described thus: qHTS assay to identify small molecule agonists of the estrogen receptor beta (ER-beta) signaling pathway - cell viability counter screen (AID 1259380). Further: nearly all actives have a fitted effect of over 30% in size. Further: potency means the concentration at half of the fitted maximal effect. A digest of the protocol: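 Steps: plate ER-beta-UAS-bla HEK293T cells, rest 6 hr; add compounds in DMSO; incubate 16 hr at 37C, 5% CO2; add FRET substrate 2 hr; add CellTiter-Glo, wait 30 min at room temperature; read luminescence.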

Assay [12] in a line: A CellTox Green Cytotoxicity Assay to monitor cytotoxicity in HepG2 cells - 8 hour (AID 1224890). Further: nearly all actives have a fitted effect of over 45% in size. A digest of the protocol: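 First, HepG2 cells (600/well) mixed with reagent were plated; second, after 5 h at 37 C they received compounds via pintool; third, fluorescence was measured at 0 h through 40 h at 8 h intervals.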
Assay [13] concerns the target Androgen receptor (Homo sapiens) (UniProt P10275). The assay is described as follows: qHTS assay to identify small molecule antagonists of the androgen receptor (AR) signaling pathway using the MDA cell line in the presence of 0.5 nM R1881 (AID 1259243). Further: nearly all actives have a fitted effect of over 50% in size. Further: potency means the concentration at half of the fitted maximal effect. A digest of the protocol: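 Antagonist mode quantitative HTS in MDA-kb2 MMTV-luciferase cells, agonist R1881 at 0.5 nM final, 16 hr exposure at 37C and 0% CO2, luminescent detection.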

For assay [14], the target named is Estrogen receptor (Homo sapiens) (UniProt P03372). Kind of assay: qHTS assay to identify small molecule antagonists of the estrogen receptor alpha (ER-alpha) signaling pathway using the BG1 cell line in the presence of 0.1 nM 17-beta-estradiol (AID 1259244). Further: nearly all actives have a fitted effect of over 50% in size. Further: potency means the concentration at half of the fitted maximal effect. A digest of the protocol: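 Reporter is a stably transfected luciferase under four estrogen responsive elements in VM7Luc4E2 cells expressing native full-length ER-alpha; inhibition of 0.1 nM (final) 17beta-estradiol-driven signal over 22 h is read by luminescence.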

Assay [15] is described as follows: qHTS assay to identify small molecule HDAC inhibitors - cell viability counter screen (AID 1259365). A digest of the protocol:
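Measured quantity is CellTiter-Glo luminescence from wild-type HCT-116 cells after compound incubation of 2hr at 37C, 5% CO2; reagent developed 30min at room temperature.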

Assay [16] in a line: qHTS assay to identify small molecule agonists of the androgen receptor (AR) signaling pathway in the presence of an antagonist - cell viability counter screen (AID 1259379). Further: nearly all actives have a fitted effect of over 25% in size. Further: potency means the concentration at half of the fitted maximal effect. A digest of the protocol:
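Nilutamide-containing (3.0uM final) MDA-kb2 cultures, 3,000 cells/well, were treated with compounds across 15 concentrations. After 16 hr at 37C with no CO2, cell viability was determined by CellTiter-Fluor fluorescence in the luciferase assay wells.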

In assay [17] the target is Androgen receptor (Homo sapiens) (UniProt P10275). The assay is described as follows: qHTS assay to identify small molecule agonists of the androgen receptor (AR) signaling pathway in the presence of an antagonist (AID 1259381; calls by dose curve; further: nearly all actives have a fitted effect of over 15% in size). A digest of the protocol:
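Reporter-gene luminescence from MDA-kb2 cells exposed 16hr at 37C (0% CO2) to 15-point compound titrations with 3.0uM final nilutamide as AR antagonist.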

In assay [18] the target is Estrogen receptor beta (Homo sapiens) (UniProt Q92731). Kind of assay: qHTS assay to identify small molecule agonists of the estrogen receptor beta (ER-beta) signaling pathway (AID 1259377; active means well fitted activation curve with a large enough effect in the signal ratio in the repeat runs, not every such curve was filed as active; the % refers to the signal ratio). A digest of the protocol:
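Reporter cells (HEK293T, ER-beta-UAS-bla) receive compounds or DMSO after a 6 hr pre-incubation. They then incubate 16 hr at 37C/5% CO2, and fluorescence from LiveBLAzer B/G substrate is measured after 2 hours at room temperature.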

Assay [19] shares this target. Kind of assay: qHTS assay to identify small molecule antagonists of the estrogen receptor beta (ER-beta) signaling pathway (AID 1259378; active means well fitted inhibition curve with a large enough effect in the signal ratio in the repeat runs, not every such curve was filed as active; the % refers to the signal ratio). A digest of the protocol: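 Antagonist mode: compounds added to beta-lactamase reporter HEK293T ER-beta-UAS cells stimulated with E2 (1nM final), 16 hr at 37C. LiveBLAzer B/G FRET substrate, 2 hours room temperature, fluorescence read-out.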

Unmarked numbers belong to inactive results. Inconclusive results are not listed. The source made the active and inactive calls. Unless noted, the call rests on the fitted dose curve; in most records, active means well fitted curve in the direction sought with a large enough effect in the repeat runs; inconclusive means weak or mixed curves; inactive means no such curve, though single readings can be large; an effect the other way counts as inactive or inconclusive.

Sequence of Estrogen receptor (Homo sapiens) (P03372 whole entry, looked up): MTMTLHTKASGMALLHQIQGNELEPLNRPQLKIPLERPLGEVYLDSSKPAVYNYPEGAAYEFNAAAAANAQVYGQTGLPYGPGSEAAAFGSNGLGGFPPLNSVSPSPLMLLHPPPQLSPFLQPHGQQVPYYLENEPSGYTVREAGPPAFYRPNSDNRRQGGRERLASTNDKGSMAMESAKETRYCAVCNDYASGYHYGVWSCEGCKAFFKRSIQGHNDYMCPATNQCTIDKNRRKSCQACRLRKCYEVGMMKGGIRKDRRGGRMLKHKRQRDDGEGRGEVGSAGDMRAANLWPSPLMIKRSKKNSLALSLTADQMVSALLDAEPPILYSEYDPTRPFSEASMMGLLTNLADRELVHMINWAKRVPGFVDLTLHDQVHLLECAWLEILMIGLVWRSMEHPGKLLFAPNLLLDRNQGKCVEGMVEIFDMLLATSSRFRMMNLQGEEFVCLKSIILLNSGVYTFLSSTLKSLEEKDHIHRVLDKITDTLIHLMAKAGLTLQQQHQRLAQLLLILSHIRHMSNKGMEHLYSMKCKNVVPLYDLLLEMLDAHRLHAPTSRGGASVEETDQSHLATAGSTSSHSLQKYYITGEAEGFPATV
Sequence of Estrogen receptor beta (Homo sapiens) (Q92731 whole entry, looked up): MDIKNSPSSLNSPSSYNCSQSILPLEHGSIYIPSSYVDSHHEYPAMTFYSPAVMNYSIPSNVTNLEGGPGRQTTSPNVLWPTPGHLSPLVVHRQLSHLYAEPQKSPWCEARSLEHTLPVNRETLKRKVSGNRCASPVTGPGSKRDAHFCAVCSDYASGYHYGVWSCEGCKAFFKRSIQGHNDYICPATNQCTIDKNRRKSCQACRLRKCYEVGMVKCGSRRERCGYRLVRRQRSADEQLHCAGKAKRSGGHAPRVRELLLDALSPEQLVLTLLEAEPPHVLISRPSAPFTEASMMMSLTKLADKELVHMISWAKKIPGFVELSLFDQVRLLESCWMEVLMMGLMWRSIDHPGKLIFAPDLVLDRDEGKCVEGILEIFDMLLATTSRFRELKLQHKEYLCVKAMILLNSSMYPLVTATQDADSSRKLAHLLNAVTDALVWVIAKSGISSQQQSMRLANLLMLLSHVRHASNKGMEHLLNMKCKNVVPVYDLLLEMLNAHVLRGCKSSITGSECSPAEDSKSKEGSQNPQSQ
Sequence of Androgen receptor (Homo sapiens) (P10275 whole entry, looked up): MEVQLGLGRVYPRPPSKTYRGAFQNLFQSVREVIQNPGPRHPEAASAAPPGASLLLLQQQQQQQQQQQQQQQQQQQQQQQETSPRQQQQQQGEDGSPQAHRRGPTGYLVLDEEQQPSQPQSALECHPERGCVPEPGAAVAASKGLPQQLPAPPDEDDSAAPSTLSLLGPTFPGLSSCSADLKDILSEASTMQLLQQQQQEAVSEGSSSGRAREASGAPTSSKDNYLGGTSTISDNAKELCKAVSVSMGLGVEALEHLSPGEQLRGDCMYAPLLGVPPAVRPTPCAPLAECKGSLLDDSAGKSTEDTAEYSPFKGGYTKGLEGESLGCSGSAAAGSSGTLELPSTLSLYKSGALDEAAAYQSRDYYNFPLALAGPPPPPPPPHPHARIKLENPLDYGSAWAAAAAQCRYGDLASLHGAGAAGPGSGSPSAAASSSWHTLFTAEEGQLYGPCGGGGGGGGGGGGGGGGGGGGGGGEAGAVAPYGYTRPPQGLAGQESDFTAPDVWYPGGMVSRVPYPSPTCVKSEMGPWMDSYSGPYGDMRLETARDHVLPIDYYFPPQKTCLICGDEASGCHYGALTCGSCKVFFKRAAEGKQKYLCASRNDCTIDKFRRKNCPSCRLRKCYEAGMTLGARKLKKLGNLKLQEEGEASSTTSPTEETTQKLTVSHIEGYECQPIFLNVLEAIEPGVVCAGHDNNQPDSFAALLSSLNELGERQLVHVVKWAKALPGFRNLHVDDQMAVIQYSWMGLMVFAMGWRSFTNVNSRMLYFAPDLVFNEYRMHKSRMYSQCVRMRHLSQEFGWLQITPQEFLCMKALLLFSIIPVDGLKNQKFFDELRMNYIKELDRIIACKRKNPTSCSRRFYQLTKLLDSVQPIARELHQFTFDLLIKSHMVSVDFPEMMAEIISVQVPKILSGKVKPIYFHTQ

Consider `CN1CCN(c2ccccc2/C=C2\SCCN(c3ccc(Cl)c(Cl)c3)C2=O)CC1`, for which the Potency was 12.3 µM (active) in [1]; 49 µM (active) in assay [2]; 48.6 µM (active) in [5]; 27.3 µM (active) in [7]; 54.5 µM (active) in assay [8]; 5.45 µM (active) in assay [10]. In addition, in [11], the Potency was 30.6 µM (active). The Potency result in assay [3], in assay [4], in assay [6] and in [9] was “inactive” each time.

With `CCc1cccc(C)c1N(C(=O)C(=O)O)C(C)COC` (centres undefined), the Potency result in assay [1], in assay [2], in assay [12], in [4], in assay [5] and in [13] was “inactive” throughout. The Potency entry in [14], in [6], in [15], in [7], in assay [8] and in assay [9] was “inactive” in each case. For the same molecule, the Potency result in assay [10], in assay [16], in assay [11] and in [17] was “inactive” in each case.

With `O=C(c1ccccc1)c1ccc(Cl)cc1`, the Potency entry in assay [1], in assay [2], in assay [12], in assay [4], in [5] and in [14] was “inactive” in each case. For the same molecule, the Potency entry in [6], in assay [15], in assay [9], in assay [11] and in assay [17] was “inactive” in each case.

Regarding `Cc1ccc(S(=O)(=O)C(I)I)cc1`, the Potency in assay [1] was 24.5 µM (active); in assay [2], 43.6 µM (active); in assay [3] it was 12.3 µM (active); in assay [5], 48.6 µM (active); in assay [13], 15.4 µM (active); in assay [14] it was 13.7 µM (active). Moreover, the Potency in assay [7] was 6.11 µM (active); in assay [8], 7.7 µM (active); in assay [10] it was 1.22 µM (active); in [16], 68.6 µM (active); in assay [11], 21.7 µM (active). Further, the Potency result in [6], in assay [15], in assay [9] and in assay [17] was “inactive” in each case.

On to `CCN(CC)c1ccc(N=Nc2ccccc2)cc1`, for which the Potency in assay [1] is 43.6 µM (active); in [6], 27.3 µM (active); in [7], 30.6 µM (active); in assay [8], 34.4 µM (active); in assay [16] it was 27.3 µM (active); in assay [11], 17.2 µM (active). The Potency entry in assay [2], in [3], in assay [12], in assay [13] and in assay [19] was “inactive” throughout. Further, the call in assay [18] was inactive.

As for `C=CC(=O)OCC(Br)CBr` (centres undefined), the Potency entry in [1], in [2], in assay [12], in [4], in assay [5] and in [13] was “inactive” each time. Also, the Potency result in [6], in assay [7], in assay [8], in assay [9], in [19] and in assay [16] was “inactive” in each case. Besides, in assay [17], the Potency result was “inactive”. For the same molecule, in assay [18], the molecule was called inactive.

As for `C=CCc1cc(S(=O)(=O)c2ccc(O)c(CC=C)c2)ccc1O`, the Potency in assay [1] was 24.5 µM (active); in [8] it was 24.3 µM (active). In addition, the Potency entry in [2], in assay [12], in assay [4], in [5], in [13] and in assay [6] was “inactive” in each case. Also, the Potency result in [9], in assay [10] and in assay [17] was “inactive” each time.

Turning to `CC1(C)[C@H](C(=O)OCc2cccc(Oc3ccccc3)c2)[C@@H]1C=C(Cl)Cl`, the Potency result in assay [1], in assay [2], in assay [3], in assay [12], in assay [5] and in assay [13] was “inactive” throughout. The Potency entry in assay [6], in assay [15], in assay [7], in assay [8], in assay [9] and in assay [10] was “inactive” throughout. The Potency result in assay [16] and in [17] was “inactive” in each case.

Source of the values: PubChem BioAssay (Tox21).
